Consider 25 compounds from PubChem BioAssay (NCI).

Compounds without any hit were thinned out: in the full panel of roughly 83,000, 20% have a hit.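 Negative percent growth values reflect cell death: -40 means 40% of the cells present at the start died, and -100 means all died.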 A number with no mark means an inactive call. Active and inactive are the calls of the source. The calls were made as follows: active = growth percent below 10; inactive = the rest.

The assay has as its system HL-60(TB) leukemia. The assay can be described thus: NCI-60 one-dose screen, 48 h (100 = growth as untreated, 0 = no growth, -100 = all killed). The conditions noted are these: 10 µM unless noted.
With `Oc1ccc(N=Cc2ccccc2)cc1`, the growth was 0.519% (active). The value for `Cc1ccc(CSCc2ccc(C(=O)NC3CC3)o2)cc1` was 59.5%. The value for `COc1ccc(C(=O)OC2C(OC3C(O)COC(O[C@H]4C[C@H]5[C@@H]6CC=C7C[C@@H](O)CC[C@]7(C)[C@H]6CC[C@]5(C)[C@H]4[C@H](C)C(=O)CCC(C)C)C3OC(N)=O)OCC(O)C2O)cc1` (stereo not given in full) was -36.9% (active); that for `CC1(C)CC(=O)c2c(nc3ccc(Cl)cc3c2-c2ccccc2)C1` was 82.3%. The figure for `CC[N+](C)(CC)CCO` is 96.9%; for `C=C1C(=O)O[C@H]2[C@H]1CC/C(COC(=O)C(=O)c1c[nH]c3ccc(Cl)cc13)=C\CC[C@@]1(C)O[C@@H]21` it is -44.6% (active); for `O=C(CS)Nc1ccc2ccccc2c1` it is 120%. `CC(C)CC1C(=O)N2CCC[C@H]2C2(O)O[C@](NC(=O)C3C=C4c5cccc6[nH]c(Br)c(c56)C[C@H]4N(C)C3)(C(C)C)C(=O)N12` (stereo not given in full): the growth was 1.92% (active). The figure for `Cc1nn(-c2ccc(-c3ccc(OC(F)(F)F)cc3)cc2)c2nc(-c3ccccc3)nc(N)c12` is 100%; for `Cc1nc2cc(Nc3nc(NCCO)nc(Nc4ccc(F)cc4)n3)ccc2n1Cc1ccccc1` it is -26.8% (active). As to `COc1ccc2nc3c(cc2c1)C(=O)CC(c1ccccc1)C3` (stereo not given), the growth is -1.74% (active). The value for `CC/C=C\C[C@H](O)C/C=C1/C(=O)C=C[C@@H]1C/C=C\CCCC(=O)O` was 75.2%; that for `COc1ccc(CCN2C(=O)CCSC2=S)cc1OC` was 98.1%.

For `NC(CCl)=NCCC[C@H](N)C(=O)O`, the growth is 104%. The value for `CCc1c2c(nc3ccc(OCc4ccc(B5OC(C)(C)C(C)(C)O5)cc4)cc13)-c1cc3c(c(=O)n1C2)COC(=O)[C@]3(O)CC` was -1.71% (active); that for `O=C1CC(c2ccc(O)c(O)c2)Oc2cc(O)c([C@@H]3O[C@H](CO)[C@@H](O)[C@H](O)[C@H]3O)c(O)c21` (stereo not given in full) was 99.6%.

On to `CCCn1c(=S)sc2c(Cl)nc(C)nc21`, for which the growth was 130%. The figure for `COc1ccc(C2=Nc3c(N)ncnc3NC(c3ccc4c(c3)OCO4)C2)cc1` (stereo not given) is 124%. Regarding `Cc1cc(-c2ccc(N=Nc3c(C)nn(-c4ccc(S(=O)(=O)O)cc4)c3O)c(C)c2)ccc1N=Nc1ccc(O)c(C(=O)O)c1`, the growth is 99%. The value for `CCOC(=O)c1c(C)[nH]c(CO)c1C` was 97.1%; that for `COc1ccc2sc3c(NCCCN)nc4ccccc4c3c(=O)c2c1` was 2.17% (active). The figure for `CN(C)CCN(C)CC(C)(C)C(=O)/C=C/c1ccc(Cl)c(Cl)c1` is -41.9% [100 µM] (active). `Cc1ccc(C(C)C)c(OCC(=O)O)c1`: the growth was 117%. The value for `COCCCNc1nc(NC(=O)c2cc(Br)cc(C(F)(F)F)c2)cc(-c2cccnc2)n1` was 94.6%. The figure for `COc1ccc(NC(=O)c2ccccc2-c2ccccc2)c(C(N)=O)c1` is -17.9% (active).
